Screening results as filed in PubChem BioAssay.
The list is not random: actives were taken first. Their share in the collection is about 7.4%.
3T3 cytotox: cytotoxic compounds in NIH 3T3 cells | NIH 3T3 viability, CellTiter-Glo ATP luminescence, 48-72 h | Potency, µM (titrated, usually from 96.7 µM), actives largely listed as inhibitors | hit rate 4.3% among 94,000 | AID 1345082; also: nearly all actives have a fitted effect of over 55% in size
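Luminescent ATP readout (CellTiter-Glo, 10 min RT) after 48 or 72 hr compound exposure of NIH 3T3 cells seeded at 400 cells/well in 1536-well format; quantitative HTS.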
FLuc inh: blocks purified firefly luciferase enzyme activity | P08659 | hit rate 2.5% among 76,000 | Potency, µM (highest dose often 115 µM), actives largely listed as inhibitors | AID 1347043 | purified P. pyralis luciferase, luminescence, biochemical; also: nearly all actives have a fitted effect of over 65% in size
Target sequence (P08659 whole entry, looked up): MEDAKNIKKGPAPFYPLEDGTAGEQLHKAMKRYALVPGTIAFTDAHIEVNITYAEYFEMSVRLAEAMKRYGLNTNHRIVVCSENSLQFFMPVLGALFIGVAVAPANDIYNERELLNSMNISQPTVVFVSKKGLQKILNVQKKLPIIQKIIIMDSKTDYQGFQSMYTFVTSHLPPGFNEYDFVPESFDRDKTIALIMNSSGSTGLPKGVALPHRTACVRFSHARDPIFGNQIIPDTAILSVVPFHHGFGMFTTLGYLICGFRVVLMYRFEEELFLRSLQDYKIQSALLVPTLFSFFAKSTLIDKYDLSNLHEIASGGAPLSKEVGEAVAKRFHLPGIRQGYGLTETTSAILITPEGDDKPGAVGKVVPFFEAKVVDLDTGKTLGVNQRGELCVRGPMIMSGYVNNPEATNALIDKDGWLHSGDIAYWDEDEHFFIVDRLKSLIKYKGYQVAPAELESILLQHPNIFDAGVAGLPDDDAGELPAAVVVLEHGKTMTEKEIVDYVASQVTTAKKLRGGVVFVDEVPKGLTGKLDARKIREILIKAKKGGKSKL
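Luminescence read by CCD imaging after purified firefly luciferase (10nM final) was added to substrate buffer holding 10uM D-luciferin and 10uM ATP, pH 7.5, pre-dosed with compound.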
SNCA expr inh: reduces expression of the alpha-synuclein gene. HEK-293 SNCA-luciferase knock-in, luminescence, 24 h. hit rate 0.17% among 140,000. Potency, µM (series often up to 57.2 µM), most hits filed as inhibitors; also: nearly all actives have a fitted effect of over 45% in size
SNCA viab count: counter-screen for SNCA expression inhibitors: cell viability; HEK-293-SNCA-luc viability, GF-AFC fluorescence, 24 h; Potency, µM (doses to about 57.1 µM), actives largely listed as cytotoxic; hit rate 0.12% among 150,000; AID 1671193; also: nearly all actives have a fitted effect of over 30% in size
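HEK-293-SNCA-luc cells (1500/well) plated 24 h, then exposed 24 h to a dilution series; GF-AFC added 30 min at 37C, fluorescence 405/540 nm; normalised to medium-only and DMSO wells, Hill fit.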
NPR1 antag: blocks ANP-stimulated signaling of human Npr1 receptor | P16066 | HEK293 hNpr1 GloSensor cGMP, ANP-stimulated luminescence | Potency, µM (titrated, usually from 46.3 µM), hits mostly inhibitors | hit rate 1.6% among 76,000; calls by dose curve; also: nearly all actives have a fitted effect of over 60% in size
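HEK293 cells stably expressing human Npr1 and cGMP GloSensor pGS-40F, loaded 2 h with 2% GloSensor reagent, given compound 30 min at room temperature. Luminescence read before and 20 min after 0.1 nM hNppA.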
HEK cytotox: kills HEK 293 cells. HEK 293 viability, ATP luminescence (CellTiter-Glo), 48-72 h. Potency, µM (highest dose often 115 µM), actives largely listed as inhibitors. hit rate 6.6% among 94,000. AID 1345083; also: nearly all actives have a fitted effect of over 60% in size
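HEK 293 cells at 250 cells/well were exposed to compounds by pintool transfer for 48 or 72 hr at 37 degree Celsius, 5% CO2. Viability was read as ATP-coupled luminescence with CellTiter-Glo after 10 min at room temperature.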
Of the large screens only hits and unclear results are named; the others gave an inactive call. Unless noted, calls follow the shape of the dose curve; as a rule, active = well fitted curve in the direction sought with a large enough effect; inconclusive = small, poorly fitted or top-dose-only effect, or another doubt; inactive = no such curve, though single readings can be large; an effect the other way counts as inactive or inconclusive.

Cc1noc(-c2nc(-c3cccc(Cl)c3)no2)n1	FLuc inh inconclusive, HEK cytotox inconclusive
Cc1ccc(C)c(S(=O)(=O)N2CCCC(Cn3c(C)nc4cccnc43)C2)c1 (stereo not given)	3T3 cytotox 25µM, NPR1 antag inconclusive, HEK cytotox 40µM
CCc1nn(-c2ccc(OC)cc2)c(Oc2ccccc2F)c1CCC(=O)N1CCSCC1	3T3 cytotox 45µM, HEK cytotox 32µM
O=C1NCc2ccccc2CC12CCCN2Cc1cc(F)ccc1F (stereo not given)	3T3 cytotox inconclusive, HEK cytotox 35.5µM (no result: FLuc inh, NPR1 antag)
COc1cc(Nc2nc(-c3ccccc3F)no2)cc(OC)c1OC	3T3 cytotox inconclusive, FLuc inh inconclusive, HEK cytotox 31.6µM
Cc1oc(C(O)c2cncnc2)nc1C(=O)Nc1ccc(N2CCOCC2)cc1 (stereo not given)	3T3 cytotox inconclusive, FLuc inh 18µM
CC(=O)NCCC(=O)N1CCC2(CC1)CN(C(=O)Cc1ccccc1)CCO2	none (no result: FLuc inh, NPR1 antag)
O=C(c1cc(Cl)ccc1F)N1CCC[C@H]1c1nc(-c2ccc(F)cc2)no1	3T3 cytotox inconclusive, HEK cytotox 79.4µM
Cc1ccc(-c2cc3c(=O)n(CC(O)c4ccc(C)c(C)c4)ccn3n2)c(C)c1 (stereo not given)	3T3 cytotox inconclusive, NPR1 antag inconclusive, HEK cytotox 40µM
Cc1nn(-c2ccccc2)c2c1C(C1CC1)N(C1CCN(C(=O)NC3CCCC3)C1)C2=O (stereo not given)	3T3 cytotox inconclusive, HEK cytotox 44.7µM (no result: FLuc inh, SNCA expr inh, SNCA viab count, NPR1 antag)
Cc1nn2c(c1-c1ccccc1C(C)C)N([S+](=O)([O-])c1ccc(C(C)C)cc1)CCC2	3T3 cytotox 22.4µM, NPR1 antag inconclusive, HEK cytotox 39.8µM
O=C(NCc1ccc(F)cc1)c1ccc2nnc(-c3ccc(F)cc3)n2c1	3T3 cytotox inconclusive, HEK cytotox inconclusive (no result: FLuc inh, NPR1 antag)
COc1cc(Nc2ncncc2-c2nc(-c3ccccc3)no2)cc(OC)c1OC	none
Cc1ccc(CN2CCc3nc(C4CC4)nc(-c4ccc(O)cc4)c3CC2)cc1	3T3 cytotox inconclusive, HEK cytotox inconclusive
COc1ccc(S(=O)(=O)N2CCCC(Cc3noc(-c4ccncc4)n3)C2)cc1 (stereo not given)	NPR1 antag inconclusive, HEK cytotox inconclusive
CN(Cc1ccccc1)c1ccc2nnc(-c3ccccn3)n2n1	3T3 cytotox 45µM, SNCA expr inh inconclusive, HEK cytotox inconclusive
CCC1Oc2ccc(NC(=O)C3CCCC3)cc2CN(Cc2ccc(F)cc2)C1=O (stereo not given)	3T3 cytotox inconclusive, HEK cytotox inconclusive
O=C(c1ccccc1)N1CCc2nc(-c3ccccc3)nc(-c3ccc(Cl)cc3)c2C1	3T3 cytotox inconclusive, HEK cytotox inconclusive
COc1cc(C(=O)N2CCC(Cc3nc(C(C)C)no3)CC2)cc(OC)c1OC	3T3 cytotox inconclusive, HEK cytotox inconclusive
O=C1CCN(Cc2ccc(O)cc2)CCCC(c2nc(-c3cnccn3)no2)CCN1 (stereo not given)	none
CC(=O)OCC(=O)[C@@]12O[C@@H]1C[C@H]1[C@@H]3CC=C4C[C@@H](O)CC[C@]4(C)[C@H]3CC[C@@]12C	none (no result: 3T3 cytotox, FLuc inh, SNCA expr inh, NPR1 antag, HEK cytotox)
COc1ccc(C(=O)N2CCOCC3(CN(Cc4ccc(F)c(Cl)c4)C3)C2)cc1OC	HEK cytotox inconclusive
Cn1ccc(C(=O)N2CCCC(CCc3ccccc3C(F)(F)F)C2)n1 (stereo not given)	3T3 cytotox inconclusive, SNCA expr inh inconclusive, HEK cytotox 32µM
COc1cccc(CC(=O)N2CCC3(CC2)OC(=O)N(Cc2csc(C)n2)C3(C)c2ccccc2)c1 (stereo not given)	3T3 cytotox 7.1µM
COc1cccc(CNC(=O)[C@@H]2C[C@@H](O)CN2C2CCN(C(=O)Cc3ccc(Cl)cc3)CC2)c1	none
COCC(c1ccccn1)N(C)Cc1cn(-c2ccccc2)nn1 (stereo not given)	none
O=C(NCc1ccc(F)cc1)c1nc2sccn2c1-c1ccc(C(F)(F)F)cc1	3T3 cytotox 14µM, SNCA expr inh inconclusive, HEK cytotox inconclusive (no result: FLuc inh, NPR1 antag)
CCN1C(=O)C2(CCN(S(=O)(=O)Cc3ccccc3)CC2)c2ccccc21	none
CN(Cc1cc(C[C@@H]2C[C@H](NCc3cccnc3)C2(C)C)no1)c1ccccc1	3T3 cytotox inconclusive, NPR1 antag inconclusive, HEK cytotox 63.1µM
O=c1cc(-c2cccnc2)oc2c(NCc3ccccc3)nccc12	3T3 cytotox 22µM, FLuc inh inconclusive, HEK cytotox inconclusive
COc1ccccc1-c1cc(C(=O)NCc2cccc(Cl)c2)nn2cccc12	3T3 cytotox inconclusive, SNCA expr inh inconclusive, HEK cytotox 45µM (no result: FLuc inh, NPR1 antag)
Cc1cc2cc(-c3c(C)noc3C)nc(Nc3ccccc3)c2o1	3T3 cytotox 32µM, HEK cytotox inconclusive
CCN(Cc1cccc(OCCO)c1)CC1CCCN(CCc2cccc(OC)c2)C1 (stereo not given)	3T3 cytotox inconclusive, HEK cytotox inconclusive
Cc1cc(CN(C)Cc2cn(-c3cccc(F)c3)nc2-c2ccc(C)o2)n[nH]1	3T3 cytotox inconclusive, FLuc inh inconclusive, HEK cytotox 45µM
O=C(c1ccc(C2CCNC2)cc1)N(Cc1ccccc1)CC1CCC1 (stereo not given)	3T3 cytotox inconclusive, HEK cytotox 25µM
O=C1NC(=NC2CCCC2)C2(CCCN(Cc3cccnc3)C2)N1c1cccnc1 (stereo not given)	3T3 cytotox inconclusive (no result: FLuc inh, NPR1 antag)
O=C(OCc1ccccc1)N1CCOCC12CCN(Cc1cccnc1)CC2	3T3 cytotox inconclusive, HEK cytotox inconclusive
COc1ccc(-c2c(C(=O)NCC3CCCCC3)nc3sccn23)cc1	3T3 cytotox inconclusive, SNCA viab count inconclusive, HEK cytotox inconclusive (no result: FLuc inh, NPR1 antag)
O=C(NC1CCN(c2cc(-c3ccc(Cl)cc3)[nH]n2)C1)c1ccc2[nH]ccc2c1 (stereo not given)	3T3 cytotox 40µM, FLuc inh inconclusive, HEK cytotox inconclusive
O=C1NC[C@@H](CCC(=O)N2CCOCC2)N2C[C@@H](NCc3ccc(F)cc3)C[C@@H]12	none
O=C(CC(c1ccc(Cl)cc1)c1c[nH]c2ccc([N+](=O)[O-])cc12)N1CCOCC1 (stereo not given)	3T3 cytotox inconclusive, NPR1 antag inconclusive, HEK cytotox 39.8µM
CCCCOc1ccc(-c2nc(C3CC(=O)N(C4CCCCC4)C3)no2)cc1 (stereo not given)	3T3 cytotox 32µM, SNCA expr inh inconclusive, NPR1 antag inconclusive, HEK cytotox 45µM
Cc1onc(-c2cnn(C)c2NCc2ccc(C#N)cc2)c1C(=O)N(C)c1ccccc1	3T3 cytotox 44.7µM, HEK cytotox inconclusive
O=c1ncn(CC2CC2)c2ccc(-c3ccc(Cl)cc3)nc12	3T3 cytotox inconclusive
O=C(c1ccc2c(c1)OCO2)N1CCC2(CC1)NC(=O)N(c1ccccc1Cl)N2	3T3 cytotox inconclusive, HEK cytotox inconclusive
O=C(Cc1cccc(F)c1)N1CCC[C@H]1c1nc(-c2ccc(F)cc2)no1	3T3 cytotox inconclusive, SNCA expr inh inconclusive, HEK cytotox inconclusive
